Laboratory results: PubChem BioAssay AID1159580 (chemical genetic matrix, 2015)
Values joined by “and” are separate entries in the source; they are usually repeats but may differ in a detail not shown here. Identical values can stand only once. Screen size: about 5,500 compounds; about 2,000 (36%) were called active. Roughly 18% stayed inconclusive and do not appear here. Cut-off read from the data, not from the text of the source: active = normalized growth mostly below about 0.91 (no sharp cut-off); inconclusive = no clear call, values can overlap the other calls; inactive = mostly above about 0.92. The list shows a part of the results.

Test: chemical genetic growth profiling, strain panel (AID 1159580);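 note: tested at 20 µM; growth read once vehicle control cultures reached saturation at 30 °C; 1 = growth at the plate median or of vehicle wells; lower values mean less growth of the strain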
Conditions: S. cerevisiae deletion strains, growth OD

Measured: normalized growth

Cc1cc(O)cc(O)c1C(=O)O
inactive: locus YAL021C, strain ccr4, hits give low values 0.972 | locus YAL026C, strain drs2, hits give low values 1.05 | locus YAL030W, strain snc1, hits give low values 1.02 | locus YBL061C, strain skt5, hits give low values 1.02 | locus YBR009C, strain hhf1, hits give low values 1.01 | locus YBR021W, strain FUR4, hits give low values 1.02 | locus YBR023C, strain chs3, hits give low values 1.02 | locus YBR171W, strain sec66, hits give low values 1.02 | locus YBR229C, strain ROT2, hits give low values 1.02 | locus YBR231C, strain swc5, hits give low values 1 | locus YBR279W, strain paf1, hits give low values 1.02 | locus YCL011C, strain gbp2, hits give low values 1.01 | locus YCL016C, strain dcc1, hits give low values 0.984 | locus YCL029C, strain bik1, hits give low values 1 | locus YCL061C, strain MRC1, hits give low values 1.03 | locus YCL069W, strain vba3, hits give low values 1.01 | locus YCR088W, strain abp1, hits give low values 1.02 | locus YDL005C, strain med2, hits give low values 1.03 | locus YDL035C, strain GPR1, hits give low values 1.04 | locus YDL040C, strain nat1, hits give low values 1.02 | locus YDL074C, strain BRE1, hits give low values 1.03 | locus YDL101C, strain DUN1, hits give low values 1 | locus YDL134C, strain PPH21, hits give low values 1.04 | locus YDL185W, strain tfp1, hits give low values 0.988 | locus YDL192W, strain arf1, hits give low values 1.04 | locus YDR001C, strain nth1, hits give low values 1.02 | locus YDR069C, strain doa4, hits give low values 1.03 | locus YDR101C, strain arx1, hits give low values 1.04 | locus YDR137W, strain rgp1, hits give low values 1.03 | locus YDR159W, strain sac3, hits give low values 1.06 | locus YDR162C, strain NBP2, hits give low values 1.01 | locus YDR195W, strain ref2 0.986 | locus YDR297W, strain sur2, hits give low values 1.02 | locus YDR318W, strain mcm21, hits give low values 1.01 | locus YDR334W, strain swr1, hits give low values 1.02 | locus YDR335W, strain msn5, hits give low values 1.02 | locus YDR388W, hits give low values 1 | locus YDR392W, strain spt3, hits give low values 0.897 | locus YDR502C, strain sam2, hits give low values 0.997 | locus YEL003W, strain gim4, hits give low values 1.01 | locus YEL037C, strain rad23, hits give low values 1.01 | locus YEL061C, strain CIN8 (second series), hits give low values 1.01 | locus YEL061C, strain CIN8, hits give low values 1.01 | locus YER015W, strain faa2, hits give low values 1.01 | locus YER016W, strain bim1, hits give low values 1.02 | locus YER110C, hits give low values 0.982 | locus YER111C, strain swi4, hits give low values 1.01 | locus YER155C, strain BEM2 (second series), hits give low values 1.02 | locus YER155C, strain BEM2, hits give low values 1 | locus YER167W, strain BCK2, hits give low values 1.01 | locus YFR010W, strain ubp6, hits give low values 1.02 | locus YGL078C, strain dbp3, hits give low values 0.964 | locus YGL086W, strain mad1, hits give low values 1.01 | locus YGL167C, strain pmr1, hits give low values 1.02 | locus YGL173C, strain kem1, hits give low values 1.04 | locus YGL227W, strain vid30, hits give low values 1.01 | locus YGL240W, strain doc1, hits give low values 1.02 | locus YGL248W, strain PDE1, hits give low values 1.03 | locus YGL253W, strain hxk2, hits give low values 1.05 | locus YGR078C, strain PAC10, hits give low values 1.03 | locus YGR135W, strain pre9, hits give low values 0.96 | locus YGR252W, strain gcn5, hits give low values 1.06 | locus YHR013C, strain ard1, hits give low values 1.02 | locus YHR027C, strain rpn1, hits give low values 1.01 | locus YHR030C, strain SLT2, hits give low values 1.1 | locus YHR079C, strain IRE1 (second series), hits give low values 1 | locus YHR079C, strain IRE1, hits give low values 1.08 | locus YHR094C, strain hxt1, hits give low values 1.01 | locus YHR129C, strain ARP1, hits give low values 1.02 | locus YHR142W, strain chs7, hits give low values 1.01 | locus YHR200W, strain rpn10, hits give low values 1 | locus YIL066C, strain RNR3, hits give low values 1.03 | locus YIL073C, strain SPO22, hits give low values 1 | locus YIL125W, strain kgd1, hits give low values 0.993 | locus YIR030C, strain dcg1, hits give low values 1.01 | locus YJL092W, strain hpr5, hits give low values 1.02 | locus YJL095W, strain BCK1 (second series), hits give low values 1.02 | locus YJL095W, strain BCK1, hits give low values 1.04 and 1.07 | locus YJL115W, strain asf1, hits give low values 1.02 | locus YJL129C, strain trk1, hits give low values 1.03 | locus YJL134W, strain LCB3, hits give low values 1.01 | locus YJL154C, strain vps35, hits give low values 1.01 | locus YJL164C, strain tpk1, hits give low values 0.997 | locus YJL166W, strain qcr8, hits give low values 1.03 | locus YJL168C, strain set2, hits give low values 1.02 | locus YJL187C, strain SWE1 (second series), hits give low values 1.01 | locus YJL187C, strain SWE1, hits give low values 1.02
